Reference: PubChem BioAssay AID1159580 (chemical genetic matrix, 2015)
Several values for one entry are separate records, joined by “and”; a condition that tells them apart may be missing. Equal entries are not always repeated. In all, about 5,500 compounds went through this assay and about 2,000 (36%) were called active. Inconclusive results (about 18%) are left out. Cut-off read from the data, not from the text of the source: active = normalized growth mostly below about 0.91 (no sharp cut-off); inconclusive = no clear call, values can overlap the other calls; inactive = mostly above about 0.92. The list shows a part of the results.

Experiment: chemical genetic growth profiling, strain panel (AID 1159580);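 note: tested at 20 µM; growth read once vehicle control cultures reached saturation at 30 °C; 1 = growth at the plate median or of vehicle wells; lower values mean less growth of the strain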
Conditions: S. cerevisiae deletion strains, growth OD
[1] = locus YAL013W, strain DEP1, stronger effect = lower value
[2] = locus YBR229C, strain ROT2, stronger effect = lower value
[3] = locus YDL101C, strain DUN1, stronger effect = lower value
[4] = locus YDL134C, strain PPH21, stronger effect = lower value
[5] = locus YDR150W, strain NUM1, stronger effect = lower value
[6] = locus YEL061C, strain CIN8, stronger effect = lower value
[7] = locus YHR030C, strain SLT2, stronger effect = lower value
[8] = locus YJR043C, strain POL32, stronger effect = lower value
[9] = locus YJR075W, strain HOC1, stronger effect = lower value
[10] = locus YKL190W, strain CNB1, stronger effect = lower value
[11] = locus YLR039C, strain RIC1, stronger effect = lower value
[12] = locus YLR262C, strain YPT6, stronger effect = lower value
[13] = locus YMR263W, strain SAP30, stronger effect = lower value
[14] = locus YMR307W, strain GAS1, stronger effect = lower value
[15] = locus YNL322C, strain KRE1, stronger effect = lower value
[16] = locus YPL055C, strain LGE1, stronger effect = lower value
[17] = locus YPL241C, strain CIN2, stronger effect = lower value

Measured: normalized growth

Cc1cc(OCOc2ccc(Cl)c(C)c2)ccc1Cl
inactive: [1] 0.984 | [2] 0.988 | locus YCL061C, strain MRC1, stronger effect = lower value 1.03 | [3] 1.05 | [4] 0.995 | [5] 0.997 | [6] 0.992 | locus YGR078C, strain PAC10, stronger effect = lower value 1.01 | locus YGR229C, strain SMI1, stronger effect = lower value 0.999 | [7] 0.814 | locus YHR087W, strain rtc3, stronger effect = lower value 0.955 | [8] 1.03 | [9] 1.02 | [10] 0.966 | [11] 1.11 | locus YLR058C, strain SHM2 (second series), stronger effect = lower value 0.989 | locus YLR085C, strain ARP6, stronger effect = lower value 0.973 | [12] 0.99 | locus YML094W, strain GIM5, stronger effect = lower value 0.982 | locus YMR219W, strain ESC1, stronger effect = lower value 0.991 | [13] 0.927 | [14] 0.834 | locus YNL153C, strain GIM3, stronger effect = lower value 1.01 | locus YNL298W, strain CLA4 (second series), stronger effect = lower value 1.04 | [15] 0.982 | locus YNR030W, strain Alg12, stronger effect = lower value 0.97 | locus YOL006C, strain TOP1, stronger effect = lower value 0.916 | [16] 0.975 | [17] 1 | locus YPR135W, strain CTF4, stronger effect = lower value 0.999

Cc1cc(O)cc(=O)o1
inactive: [1] 0.999 | locus YAL021C, strain ccr4, stronger effect = lower value 0.991 | locus YAL026C, strain drs2, stronger effect = lower value 0.998 | locus YAL030W, strain snc1, stronger effect = lower value 0.993 | locus YBL061C, strain skt5, stronger effect = lower value 1 | locus YBR009C, strain hhf1, stronger effect = lower value 0.997 | locus YBR021W, strain FUR4, stronger effect = lower value 0.985 | locus YBR023C, strain chs3, stronger effect = lower value 1.01 | locus YBR171W, strain sec66, stronger effect = lower value 0.988 | [2] 0.992 | locus YBR231C, strain swc5, stronger effect = lower value 1.02 | locus YBR279W, strain paf1, stronger effect = lower value 1 | locus YCL011C, strain gbp2, stronger effect = lower value 0.991 | locus YCL016C, strain dcc1, stronger effect = lower value 0.991 | locus YCL029C, strain bik1, stronger effect = lower value 0.974 | locus YCL069W, strain vba3, stronger effect = lower value 1.01 | locus YCR088W, strain abp1, stronger effect = lower value 0.991 | locus YDL005C, strain med2, stronger effect = lower value 1.01 | locus YDL035C, strain GPR1, stronger effect = lower value 1.02 | locus YDL040C, strain nat1, stronger effect = lower value 1 | locus YDL074C, strain BRE1, stronger effect = lower value 1.01 | [3] 0.988 | [4] 1.03 | locus YDL185W, strain tfp1, stronger effect = lower value 0.971 | locus YDL192W, strain arf1, stronger effect = lower value 0.994 | locus YDR001C, strain nth1, stronger effect = lower value 0.989 | locus YDR069C, strain doa4, stronger effect = lower value 1.03 | locus YDR101C, strain arx1, stronger effect = lower value 0.971 | locus YDR137W, strain rgp1, stronger effect = lower value 0.998 | [5] 1.01 | locus YDR159W, strain sac3, stronger effect = lower value 1.02 | locus YDR162C, strain NBP2, stronger effect = lower value 1.02 | locus YDR195W, strain ref2 0.979 | locus YDR297W, strain sur2, stronger effect = lower value 1.02 | locus YDR318W, strain mcm21, stronger effect = lower value 1.02 | locus YDR334W, strain swr1, stronger effect = lower value 0.989 | locus YDR335W, strain msn5, stronger effect = lower value 1 | locus YDR388W, stronger effect = lower value 0.992 | locus YDR392W, strain spt3, stronger effect = lower value 1.03 | locus YDR502C, strain sam2, stronger effect = lower value 1 | locus YEL003W, strain gim4, stronger effect = lower value 0.992 | locus YEL037C, strain rad23, stronger effect = lower value 0.994 | locus YEL061C, strain CIN8 (second series), stronger effect = lower value 0.992 | [6] 1 | locus YER015W, strain faa2, stronger effect = lower value 1.01 | locus YER016W, strain bim1, stronger effect = lower value 0.994 | locus YER110C, stronger effect = lower value 0.986 | locus YER111C, strain swi4, stronger effect = lower value 1.01 | locus YER155C, strain BEM2 (second series), stronger effect = lower value 1.04 | locus YER155C, strain BEM2, stronger effect = lower value 0.982 | locus YER167W, strain BCK2, stronger effect = lower value 0.99 | locus YFR010W, strain ubp6, stronger effect = lower value 0.982 | locus YGL078C, strain dbp3, stronger effect = lower value 0.981 | locus YGL086W, strain mad1, stronger effect = lower value 0.969 | locus YGL167C, strain pmr1, stronger effect = lower value 0.983 | locus YGL173C, strain kem1, stronger effect = lower value 1.02 | locus YGL227W, strain vid30, stronger effect = lower value 1.01 | locus YGL240W, strain doc1, stronger effect = lower value 1.03 | locus YGL248W, strain PDE1, stronger effect = lower value 0.997 | locus YGL253W, strain hxk2, stronger effect = lower value 0.997 | locus YGR135W, strain pre9, stronger effect = lower value 1.03 | locus YGR252W, strain gcn5, stronger effect = lower value 1.09 | locus YHR013C, strain ard1, stronger effect = lower value 0.998 | locus YHR027C, strain rpn1, stronger effect = lower value 0.989 | [7] 0.992 and 0.959 | locus YHR079C, strain IRE1 (second series), stronger effect = lower value 0.992 | locus YHR079C, strain IRE1, stronger effect = lower value 0.969 | locus YHR094C, strain hxt1, stronger effect = lower value 0.986 | locus YHR129C, strain ARP1, stronger effect = lower value 1 | locus YHR142W, strain chs7, stronger effect = lower value 0.987 | locus YHR200W, strain rpn10, stronger effect = lower value 0.993 | locus YIL066C, strain RNR3, stronger effect = lower value 0.988 | locus YIL073C, strain SPO22, stronger effect = lower value 0.993 | locus YIL125W, strain kgd1, stronger effect = lower value 0.984 | locus YIR030C, strain dcg1, stronger effect = lower value 0.99 | locus YJL092W, strain hpr5, stronger effect = lower value 0.987 | locus YJL095W, strain BCK1 (second series), stronger effect = lower value 1 | locus YJL095W, strain BCK1, stronger effect = lower value 1.01 and 0.959 | locus YJL115W, strain asf1, stronger effect = lower value 0.969 | locus YJL129C, strain trk1, stronger effect = lower value 1 | locus YJL134W, strain LCB3, stronger effect = lower value 0.994 | locus YJL154C, strain vps35, stronger effect = lower value 0.989 | locus YJL164C, strain tpk1, stronger effect = lower value 0.996 | locus YJL166W, strain qcr8, stronger effect = lower value 1.03 | locus YJL168C, strain set2, stronger effect = lower value 0.992 | locus YJL187C, strain SWE1 (second series), stronger effect = lower value 0.992 | locus YJL187C, strain SWE1, stronger effect = lower value 1.01 | [8] 1.01 | locus YJR066W, strain TOR1, stronger effect = lower value 0.921 | [9] 0.998 | locus YKL009W, strain mrt4, stronger effect = lower value 0.961 | locus YKL068W, stronger effect = lower value 0.989 | locus YKL085W, strain MDH1 (second series), stronger effect = lower value 0.984 | locus YKL085W, strain MDH1, stronger effect = lower value 0.984 | locus YKL160W, strain elf1, stronger effect = lower value 0.994 | [10] 1.01 | locus YKR001C, strain vps1, stronger effect = lower value 0.983 | locus YKR026C, strain gcn3, stronger effect = lower value 0.993 | locus YKR091W, strain srl3, stronger effect = lower value 0.983 | locus YLL001W, strain dnm1, stronger effect = lower value 0.995 | locus YLL026W, stronger effect = lower value 1.01 | locus YLL041C, strain sdh2, stronger effect = lower value 0.985 | locus YLR027C, strain aat2, stronger effect = lower value 1.01 | [11] 1.02 | locus YLR058C, strain SHM2, stronger effect = lower value 1 | locus YLR102C, strain apc9, stronger effect = lower value 0.991 | locus YLR113W, strain HOG1, stronger effect = lower value 0.951 | locus YLR221C, strain rsa3, stronger effect = lower value 1.03 | locus YLR258W, strain gsy2, stronger effect = lower value 1.02 | locus YLR262C, strain YPT6 (second series), stronger effect = lower value 0.995 | [12] 1.04 | locus YLR268W, strain sec22, stronger effect = lower value 0.965 | locus YLR320W, strain mms22, stronger effect = lower value 1.05 | locus YLR330W, strain CHS5, stronger effect = lower value 0.99 | locus YLR342W, strain FKS1 (second series), stronger effect = lower value 1 | locus YLR342W, strain FKS1, stronger effect = lower value 1.01 | locus YLR357W, strain rsc2, stronger effect = lower value 0.973 | locus YLR370C, strain arc18, stronger effect = lower value 1.01 | locus YLR371W, strain rom2, stronger effect = lower value 0.974 | locus YLR384C, strain iki3, stronger effect = lower value 1 | locus YLR418C, strain cdc73, stronger effect = lower value 1.01 | locus YML016C, strain PPZ1, stronger effect = lower value 0.985 | locus YML032C, strain rad52, stronger effect = lower value 1.02 | locus YML120C, strain ndi1, stronger effect = lower value 0.994 | locus YML124C, strain tub3, stronger effect = lower value 0.994 | locus YMR058W, strain fet3, stronger effect = lower value 0.987 | locus YMR078C, strain ctf18, stronger effect = lower value 0.991 | locus YMR125W, strain sto1, stronger effect = lower value 0.955 | locus YMR129W, stronger effect = lower value 0.996 | locus YMR205C, strain PFK2, stronger effect = lower value 1.01 | locus YMR223W, strain ubp8, stronger effect = lower value 0.999 | locus YMR231W, strain pep5, stronger effect = lower value 1.01 | [13] 1.01 | [14] 1.01 | locus YNL067W, strain RPL9B, stronger effect = lower value 1.01 | locus YNL071W, strain lat1, stronger effect = lower value 1 | locus YNL183C, strain NPR1, stronger effect = lower value 0.898 | locus YNL209W, strain ssb2, stronger effect = lower value 0.995 | locus YNL233W, strain BNI4, stronger effect = lower value 0.997 | locus YNL248C, strain rpa49, stronger effect = lower value 0.99 | locus YNL250W, strain rad50, stronger effect = lower value 0.991 | locus YNL271C, strain bni1, stronger effect = lower value 0.976 | locus YNL298W, strain CLA4, stronger effect = lower value 0.988 | locus YNL307C, strain MCK1, stronger effect = lower value 0.977 | locus YNL322C, strain KRE1 (second series), stronger effect = lower value 0.99 | [15] 0.997 | locus YNR049C, strain mso1, stronger effect = lower value 0.984 | locus YNR052C, strain pop2, stronger effect = lower value 0.988 | locus YOL012C, strain htz1 0.84 | locus YOL147C, strain pex11, stronger effect = lower value 0.993 | locus YOR001W, strain rrp6, stronger effect = lower value 1.01 | locus YOR061W, strain CKA2, stronger effect = lower value 0.991 | locus YOR069W, strain VPS5, stronger effect = lower value 0.992 | locus YOR070C, strain gyp1, stronger effect = lower value 1.01 | locus YOR080W, strain dia2, stronger effect = lower value 0.997 | locus YOR083W, strain WHI5, stronger effect = lower value 0.999 | locus YOR106W, strain vam3, stronger effect = lower value 0.999 | locus YOR136W, strain idh2, stronger effect = lower value 0.971 | locus YOR144C, strain elg1, stronger effect = lower value 0.989 | locus YOR184W, strain ser1, stronger effect = lower value 0.992 | locus YOR231W, strain MKK1, stronger effect = lower value 0.965 | locus YOR265W, strain rbl2, stronger effect = lower value 1.01 | locus YOR270C, strain vph1, stronger effect = lower value 1.02 | locus YOR290C, strain snf2, stronger effect = lower value 0.974 | locus YOR316C, strain cot1, stronger effect = lower value 0.986 | locus YPL051W, strain arl3, stronger effect = lower value 0.999 | [16] 1.01 | locus YPL078C, strain atp4, stronger effect = lower value 0.994 | locus YPL106C, strain sse1, stronger effect = lower value 1.01 | locus YPL240C, strain hsp82, stronger effect = lower value 0.99 | [17] 1.01 | locus YPL256C, strain CLN2, stronger effect = lower value 0.948 | locus YPR119W, strain clb2, stronger effect = lower value 0.99 | locus YPR141C, strain kar3, stronger effect = lower value 0.984 | locus YPR163C, strain tif3, stronger effect = lower value 0.992 | locus YPR167C, strain met16, stronger effect = lower value 0.996 | strain wtn01, stronger effect = lower value 0.93
